Reference: PubChem BioAssay AID722 (NMMLSC, 2007)
In all, about 1,300 compounds went through this assay and about 40 (3%) were called active. Cut-off read from the data, not from the text of the source: active = inhibition above about 30%; inactive = the rest. Shown is part of a subset that was picked to be rich in actives.

Biological target: fMet-Leu-Phe receptor (Homo sapiens) (UniProt P21462)
Assay: FPR1 fluorescent ligand binding inhibitors, primary screen, cell-based, flow cytometry, SAR analysis (AID 722)
Details: FPR-expressing cells, stronger effect = higher value, concentration not given here

Sequence of fMet-Leu-Phe receptor (Homo sapiens) (P21462 whole entry, looked up): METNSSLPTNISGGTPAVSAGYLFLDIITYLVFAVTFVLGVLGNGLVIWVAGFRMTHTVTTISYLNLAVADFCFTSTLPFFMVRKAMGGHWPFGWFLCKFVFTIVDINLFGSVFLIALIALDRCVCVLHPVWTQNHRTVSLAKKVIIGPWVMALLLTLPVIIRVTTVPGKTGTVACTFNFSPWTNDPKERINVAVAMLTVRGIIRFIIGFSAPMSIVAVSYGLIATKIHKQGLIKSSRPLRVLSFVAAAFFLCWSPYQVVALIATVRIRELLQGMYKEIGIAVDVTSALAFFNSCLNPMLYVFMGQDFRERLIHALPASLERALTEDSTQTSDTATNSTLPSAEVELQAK

Compound | inhibition
Cc1ccc(C)c(Cn2c(=O)cc(C)c3c(C)nn(-c4cccc(F)c4)c32)c1 | -2.2% (inactive)
C=CCC(CC=C)(NC(=O)c1cccc(C)c1)c1ccccc1 | 0.8% (inactive)
O=C(NC(c1nnc(-c2ccccc2)o1)c1ccccc1F)c1ccc(F)cc1 (configuration not stated) | -6% (inactive)
COc1cccc(Oc2c(C(F)(F)F)oc3cc(O)ccc3c2=O)c1 | 9.2% (inactive)
COC(=O)c1c[nH]n2c(=O)cc(C3CCNCC3)nc12 | -1.9% (inactive)
COc1ccc(C2/C(=C(\O)c3ccccc3)C(=O)C(=O)N2CCN2CCOCC2)c(OC)c1 (configuration not stated) | 17% (inactive)
COc1ccccc1CN1C(=O)c2nccnc2C1=O | 1.8% (inactive)
CCc1c(C)nc2c(C#N)c[nH]n2c1=O | 0.5% (inactive)
O=C(C1=C(O)C(=O)N(CCCN2CCOCC2)C1c1ccco1)c1ccco1 (configuration not stated) | -4.4% (inactive)
CCCN(C(=O)c1cccc(NC(=O)[C@H]2[C@@H]3C[C@@H]4[C@H]2C(=O)O[C@@H]4C3)c1)c1ccccc1F | -2.9% (inactive)
COCCCN1C(=O)C(=O)/C(=C(/O)c2ccccc2)C1c1ccc(C(C)C)cc1 (configuration not stated) | 54.4% (active)
COc1ccc(C2C(C(=O)c3ccco3)=C(O)C(=O)N2CCN2CCOCC2)cc1OC (configuration not stated) | -43.5% (inactive)
CCc1ccc(C2/C(=C(/O)c3ccc(OC)cc3)C(=O)C(=O)N2CCc2c[nH]c3ccccc23)cc1 (configuration not stated) | 3% (inactive)
Cc1sc2c(c1C)c(=O)n(Cc1ccccc1)c(=O)n2Cc1ccccc1F | 38.5% (active)
O=C1C(=O)N(Cc2cccnc2)C(c2ccccc2Cl)/C1=C(\O)c1ccccc1 (configuration not stated) | 1.8% (inactive)
O=C1C(=O)N(CCO)C(c2ccc([N+](=O)[O-])cc2)/C1=C(/O)c1ccc(Cl)cc1 (configuration not stated) | -5.4% (inactive)
COc1cccc(C2/C(=C(/O)c3ccc(Cl)cc3)C(=O)C(=O)N2c2ccc(C)c(Br)c2)c1 (configuration not stated) | 0.2% (inactive)
CCN(C(=O)c1noc2c1CCCCC2)c1cccc(C)c1 | -6.2% (inactive)
CCOC(=O)c1c(NC(=O)c2ccco2)sc(C)c1C | -1.8% (inactive)
O=C1CSC(c2ccc(F)cc2)N1c1ccccc1F (configuration not stated) | -3% (inactive)
COc1ccc(-c2c(C)[nH]n3c(=O)c4c(nc23)CCCC4)cc1 | 73% (active)
Cc1ccc(C2/C(=C(/O)c3ccccc3)C(=O)C(=O)N2Cc2cccnc2)cc1 (configuration not stated) | 5.2% (inactive)

Compound | inhibition
COc1ccc(Oc2c(C(F)(F)F)oc3cc(OC(=O)c4ccco4)ccc3c2=O)cc1 | 9.6% (inactive)
O=C1C(=O)N(c2nc3ccccc3s2)C(c2cccc(F)c2)/C1=C(\O)c1ccccc1 (configuration not stated) | 4.3% (inactive)
O=C1CC(c2ccccc2)C2=C(CC(c3cccs3)CC2=O)N1 (configuration not stated) | -21.7% (inactive)
O=C1C(=O)N(Cc2cccnc2)C(c2ccc(Cl)cc2)/C1=C(\O)c1ccccc1 (configuration not stated) | 8.1% (inactive)
COc1ccc(Oc2c(C(F)(F)F)oc3cc(OC(=O)c4c(OC)cccc4OC)ccc3c2=O)cc1 | 2.9% (inactive)
COc1ccc(C2/C(=C(/O)c3ccccc3)C(=O)C(=O)N2c2ccc(C)c(Br)c2)c(OC)c1 (configuration not stated) | -1.6% (inactive)
Fc1cccc(-c2nn(CN3CCCCC3)c(=S)n2-c2ccccc2)c1 | 4.7% (inactive)
O=C1CC(c2cccc(Cl)c2)C2=C(CC(c3cccs3)CC2=O)N1 (configuration not stated) | 10.4% (inactive)
O=C(c1ccccc1)N(Cc1ccco1)Cc1ccccc1Cl | -5% (inactive)
COc1ccc(-c2c(C)[nH]n3c(=O)c(Cc4ccccc4)c(C)nc23)cc1 | 6.3% (inactive)
CCc1cc2c(=O)c(-c3nc4ccccc4n3C)c(C)oc2cc1O | -2.5% (inactive)
Cc1nc2c(-c3ccc(Cl)cc3)c(C(F)(F)F)[nH]n2c(=O)c1Cc1ccccc1 | 50.1% (active)
COc1ccccc1-c1c(C(F)(F)F)oc2cc(OC(=O)N3CCOCC3)ccc2c1=O | 9.4% (inactive)
CCOC(=O)C1NN=C(C(=O)c2ccccc2)C1c1ccccc1 (configuration not stated) | -1% (inactive)
COc1cccc(C2/C(=C(\O)c3ccc(F)cc3)C(=O)C(=O)N2Cc2cccnc2)c1 (configuration not stated) | 1% (inactive)
CCOC(=O)c1c(NC(=O)c2ccc(Cl)cc2)sc(C)c1C | -1% (inactive)
COc1ccccc1C1CC(c2ccccc2)=NN1C(=O)c1ccccc1 (configuration not stated) | 0% (inactive)
O=C(c1cccs1)N1c2ncnn2C2(CCCCC2)[C@@H]2CCCC[C@@H]21 | 0.9% (inactive)
CC(=O)C1=C(O)C(=O)N(CCc2c(C)[nH]c3ccccc23)C1c1cccc(F)c1 (configuration not stated) | 65.2% (active)
Cc1nc2c(C(=O)N3CCCCC3)c[nH]n2c(=O)c1Cc1ccccc1F | -4.3% (inactive)
COc1ccc(C2C(C(=O)c3cc4ccccc4o3)=C(O)C(=O)N2CCN(C)C)cc1 (configuration not stated) | -8.1% (inactive)
CCOC(=O)c1cc(C)sc1NC(=O)c1ccc(OC)cc1 | -6.6% (inactive)

Compound | inhibition
COc1ccc(C2C(C(=O)c3cccs3)=C(O)C(=O)N2CCCn2ccnc2)cc1 (configuration not stated) | 42.2% (active)
O=C(Oc1ccc2c(=O)c(-c3ccccc3Cl)c(C(F)(F)F)oc2c1)c1cccs1 | 70% (active)
O=c1c2cccnc2n(Cc2ccccc2F)c(=O)n1Cc1cccs1 | -0.6% (inactive)
O=C(O)CCc1oc2cc(O)ccc2c(=O)c1-c1nc2ccccc2[nH]1 | 11.1% (inactive)
O=C(C1=C(O)C(=O)N(CCCn2ccnc2)C1c1cccnc1)c1cc2ccccc2o1 (configuration not stated) | 40.4% (active)
COc1ccc(C2/C(=C(\O)c3ccc(C)cc3)C(=O)C(=O)N2Cc2cccnc2)c(OC)c1 (configuration not stated) | 65.6% (active)
CCc1cc2c(=O)c(-c3nc4ccccc4[nH]3)c(C)oc2cc1OC(C)=O | -0.7% (inactive)
Cc1ccc(/C(O)=C2\C(=O)C(=O)NC2c2ccccc2)cc1 (configuration not stated) | 0.5% (inactive)
O=C(C1=C(O)C(=O)N(CCCn2ccnc2)C1c1ccc(Cl)cc1Cl)c1ccco1 (configuration not stated) | 1.7% (inactive)
O=C(O)CCCN1C(=O)C(=O)/C(=C(/O)c2ccccc2)C1/C=C/c1ccccc1 (configuration not stated) | 44.6% (active)
CN1C(=O)C2(/C(=C(/O)c3ccc(F)cc3)C(=O)C(=O)N2CCN2CCOCC2)c2ccccc21 (configuration not stated) | -6.9% (inactive)
O=C1CC(c2ccccc2C(F)(F)F)C2=C(CC(c3cccs3)CC2=O)N1 (configuration not stated) | 32.3% (active)
COC(=O)c1ccccc1NC(=O)NC1CCCCC1 | -4.1% (inactive)
O=C1C(=O)N(Cc2cccnc2)C(c2ccc(Br)cc2)/C1=C(\O)c1ccc(F)cc1 (configuration not stated) | -5.5% (inactive)
Cc1nc2c(-c3ccc(Cl)cc3)c[nH]n2c(=O)c1Cc1ccccc1 | -1.4% (inactive)
Cn1c(NCCO)nc2c1c(=O)n(Cc1cccc(F)c1)c(=O)n2C | 6.7% (inactive)
O=C1NC(c2ccccc2Cl)/C(=C(/O)c2ccc(Br)cc2)C1=O (configuration not stated) | 8.6% (inactive)
CC(C)OC(=O)c1nonc1N(C(=O)c1ccccc1)C(=O)c1ccccc1 | -0.6% (inactive)
Cn1c(OCc2cccnc2)nc2c1c(=O)n(Cc1ccc(F)cc1)c(=O)n2C | 1% (inactive)
O=C(Oc1ccc2c(=O)c(Oc3ccccc3Cl)c(C(F)(F)F)oc2c1)c1cccs1 | -8.1% (inactive)
COCCCN1C(=O)C(=O)/C(=C(/O)c2ccccc2)C1c1cc(OC)ccc1OC (configuration not stated) | 11.4% (inactive)
COc1cccc(C2C(C(=O)c3cc4ccccc4o3)=C(O)C(=O)N2CCCN(C)C)c1 (configuration not stated) | -4.2% (inactive)

Compound | inhibition
COc1ccccc1-c1c(C(F)(F)F)oc2cc(OC(=O)c3ccccc3C)ccc2c1=O | 2.7% (inactive)
CCc1c(C)nc2c(-c3ccccc3OC)c(C)[nH]n2c1=O | 5.5% (inactive)
CCCC(=O)N(Cc1ccco1)S(=O)(=O)c1cccc2cccnc12 | 97.6% (active)
COc1ccc(C2C(C(=O)c3cccs3)=C(O)C(=O)N2CCN2CCOCC2)cc1 (configuration not stated) | 9.7% (inactive)
O=C(O)CCCN1C(=O)C(=O)/C(=C(/O)c2ccccc2)C1c1ccc(Br)cc1 (configuration not stated) | 1.2% (inactive)
O=C1CC(c2cccc(Cl)c2Cl)C2=C(CC(c3cccs3)CC2=O)N1 (configuration not stated) | -15.7% (inactive)
CCOc1ccccc1C1CC(=O)NC2=C1C(=O)CC(c1ccccc1Cl)C2 (configuration not stated) | -7.2% (inactive)
O=C1C(=O)N(CCN2CCOCC2)C(c2cccc(Br)c2)/C1=C(\O)c1ccccc1 (configuration not stated) | 1.8% (inactive)
COC(=O)c1c(NC(=O)c2ccc(C)cc2)sc(C)c1C | -13.3% (inactive)
Cn1c2c(c(=O)n3ncc(C(=O)O)c13)CN(Cc1ccccc1)CC2 | -6.5% (inactive)
CCOC(=O)c1c(NC(=O)c2cccc(Br)c2)sc(C)c1C | -4.3% (inactive)
COCCN1C(=O)C(O)=C(C(=O)c2cc3ccccc3o2)C1c1ccc(OCc2ccccc2)c(OC)c1 (configuration not stated) | -2.2% (inactive)
Cc1onc(-c2c(Cl)cccc2Cl)c1C(=O)N1CCCC(C)C1 (configuration not stated) | -2.1% (inactive)
Cc1ccc(N2C(=O)CSC2c2ccc(C(C)C)cc2)cc1 (configuration not stated) | -5.6% (inactive)
Cc1ccc(/C(O)=C2\C(=O)C(=O)N(Cc3cccnc3)C2c2ccc(Br)cc2)cc1 (configuration not stated) | 61.8% (active)
COCCCN1C(=O)C(=O)/C(=C(/O)c2ccccc2)C1c1ccc(Cl)cc1 (configuration not stated) | 0.5% (inactive)
O=C(c1ccccc1)N(Cc1ccco1)Cc1ccco1 | 7.4% (inactive)
CCSC1=C(C#N)C(c2ccc3c(c2)OCO3)CC(=O)N1 (configuration not stated) | -2.1% (inactive)
O=C(C1=C(O)C(=O)N(CCCn2ccnc2)C1c1ccc(Cl)cc1)c1cccs1 (configuration not stated) | 19.5% (inactive)
CCc1cc2c(=O)c(-c3nc4ccccc4n3C)c(C)oc2c(CN2CCCCC2)c1O | -12.9% (inactive)
O=C(C1=C(O)C(=O)N(CCCN2CCOCC2)C1c1cccnc1)c1cc2ccccc2o1 (configuration not stated) | 22.2% (inactive)
